PubChem BioAssay (NCI)
About 79,000 compounds went through this panel and 15% of them were active in at least one assay; those are over-represented in the sample as a whole. A number with no mark means an inactive call. Calls of active or inactive are those of the source. No stated cut-off is given here; in the data, active means growth inhibition above about 70%; inactive means the rest.

Columns and labels:
[1] = NCI Yeast Anticancer Drug Screen. Data for the rad50 strain (AID 155);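 further: 0% = growth of vehicle-only cultures of the same strain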; settings: S. cerevisiae rad50 strain growth inhibition; at 50.0 µM; hits give high values
Procedure, shortened: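 DNA repair mutant yeast, compound exposure, growth read-out; inhibition is taken relative to vehicle.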

[2] = NCI Yeast Anticancer Drug Screen. Data for the mec2-1 strain (AID 157); settings: S. cerevisiae mec2-1 strain, at 50.0 µM, hits give high values
Procedure, shortened: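 Vehicle-treated cultures served as reference for growth inhibition of compound-exposed mec2-1 yeast.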

[3] = NCI Yeast Anticancer Drug Screen. Data for the sgs1 mgt1 strain (AID 161);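 further: 0% = growth of cultures given vehicle only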; settings: S. cerevisiae sgs1 mgt1 strain, at 50.0 µM, hits give high values
Procedure, shortened: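 Test agents were incubated with a DNA-repair-mutant yeast strain. Growth was then read and compared against vehicle-treated controls.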

[4] = NCI Yeast Anticancer Drug Screen. Data for the cln2 rad14 strain (AID 165);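 further: 0% = growth equal to vehicle treated cultures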; settings: S. cerevisiae cln2 rad14 strain, at 50.0 µM, hits give high values
Procedure, shortened: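 Each compound was tested on cln2 rad14 yeast. Inhibition of growth was calculated against vehicle-exposed controls.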

[5] = NCI Yeast Anticancer Drug Screen. Data for the bub3 strain (AID 167); settings: S. cerevisiae bub3 mutant strain, at 50.0 µM, hits give high values
Procedure, shortened: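 In this screen, a yeast mutant lacking normal mitotic checkpoint function is challenged with compound. Relative growth versus vehicle gives the inhibition value.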

[6] = NCI Yeast Anticancer Drug Screen. Data for the mlh1 rad18 strain (AID 175); settings: S. cerevisiae mlh1 rad18 strain growth inhibition; at 50.0 µM; hits give high values
Procedure, shortened: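 Vehicle-treated cultures served as the reference for growth inhibition in a yeast strain carrying DNA damage repair alterations exposed to each compound.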

Row | SMILES | growth inhibition [1] | growth inhibition [2] | growth inhibition [3] | growth inhibition [4] | growth inhibition [5] | growth inhibition [6]
1 | C/C(=N\O)c1cccc[n+]1Cc1ccccc1 | 12.2% | 12.7% | -15.8% | -21.6% | 17.8% | -3.6%
2 | CCOc1ccc(NC(=O)/C(CC(=O)c2sc(Nc3ccc(C)cc3)nc2C)=N\NC(N)=S)cc1 | -33.3% | 3.15% | 8.95% | -49.6% | -11.4% | -35.5%
3 | Nc1nc(=O)n(C2CCC(CO)O2)cc1F (stereo unspecified) | 34.7% | 18.1% | 16.2% | -2.65% | 10.5% | 5.05%
4 | CC1(C(N)=O)CCC1 | 1.8% | -15.4% | -18.4% | -24.1% | 10.2% | -20.9%
5 | CC(C)(C)/C(CC(=O)CCC(=O)Nc1ccc(Cl)cc1)=N\NC(N)=S | 11.7% | -6.75% | 19.1% | 9.75% | 1.65% | 20.8%
6 | CCCCCCCC(=O)NC(O)C(Cl)(Cl)C(C)Cl (stereo unspecified) | 31.1% | -6.35% | 3.35% | -21.4% | -1.55% | 9.35%
7 | CC(=O)c1cccc(NC(=O)Oc2ccc(Cl)cc2Cl)c1 | 4.55% | 17.9% | 3.25% | 1% | 11.3% | 4.3%
8 | CCCC(=O)N[C@H]1C[C@H]2CC[C@@]1(C)C2(C)C | -31.6% | -27.4% | -15.1% | 11.2% | 10.3% | -1.75%
9 | O=C1CNS(=O)(=O)N1 | -18.9% | 8.45% | -16.5% | 10.2% | -16.4% | -7.85%
10 | Cn1c(=O)c2[nH]c(NCc3ccccc3)nc2n(C)c1=O | 27.4% | -3.9% | 0.7% | -35.2% | 0.4% | -0.2%
11 | O=c1ccocc1OC1OC(CO)C(O)C(O)C1O (stereo unspecified) | -3.95% | -26.4% | -21.1% | -1.35% | -32.3% | -23.1%
12 | O=S(=O)(O)c1cccc2cccc(Nc3ccccc3)c12 | -0.5% | 0.35% | 8.85% | -33.1% | -14.8% | 25.4%
13 | CN(C)CCCOc1nc2c(c(=O)n(C)c(=O)n2C)n1C (tested in a mixture with another compound) | 0.9% | 8.9% | -19.9% | -9.35% | -18.9% | -7.15%
14 | CC1(C)C2CCC(CN)C1C2 (stereo unspecified) | -11.4% | -44.6% | -1.7% | 13.3% | -20.1% | -15.6%
15 | O=C(O)CCc1nc2c(n1-c1ccccc1)C(=O)c1ccccc1C2=O | 38.2% | 20.5% | 34.6% | 34.3% | 37.6% | 34.2%
16 | CC(C)(C)c1ccccc1OC(=O)Nc1ccc(F)cc1 | 3.65% | 7.1% | 7.4% | -14.2% | 19.1% | -3.7%
17 | CC(=O)OC1CCC2(C)C(CCC3C2CC(OC(C)=O)C2(C)C(C(C)CCC(c4ccccc4)c4ccccc4)CCC32)C1 (stereo unspecified) | 9.1% | -20.4% | 1.1% | 14.9% | 0.15% | -1.55%
18 | NC(N)=N/N=C(\c1nc2ccc([N+](=O)[O-])cc2[nH]c1=O)C(O)c1ccc([N+](=O)[O-])cc1 (stereo unspecified) | -16% | -24.9% | -16.6% | -24.1% | -6.7% | 1.85%
19 | CCC(c1ccc(CN(C)C)c(O)c1)C(CC)c1ccc(CN(C)C)c(O)c1 (stereo unspecified) | 5.7% | 1.35% | -11.4% | -12.9% | -2.55% | 2.75%
20 | CC(Nc1ccc([N+](=O)[O-])cc1)S(=O)(=O)O (stereo unspecified) | 7.4% | -0.2% | 13.4% | 16.6% | 12.4% | 18.4%
21 | CC1=CC(=O)N(NC(N)=O)C1=O | -11.4% | -2.9% | -9.5% | -27.9% | -16.4% | 2.15%

Row | SMILES | growth inhibition [1] | growth inhibition [2] | growth inhibition [3] | growth inhibition [4] | growth inhibition [5] | growth inhibition [6]
22 | Cc1cc(C)c(C(C)(C)O)c(C)c1 | 8.45% | 0% | 3.9% | 22.4% | -1.65% | 1.1%
23 | C=CCOC(C)n1c(C)cc(=O)n(C(C)OCC=C)c1=O (stereo unspecified) | -56.6% | -26.8% | -46.6% | -38.5% | -44.9% | -29.8%
24 | CC(=O)OCC1OC(SC2=NC(=O)CS2)C(OC(C)=O)C(OC(C)=O)C1OC(C)=O (stereo unspecified) | 3.3% | -1.8% | 1.45% | -6.6% | -8.85% | 17.4%
25 | CCOC(=O)/C(Cc1cc(=O)n(C)c2ccccc12)=N\Nc1ccccc1 | 2.85% | -12.2% | 2.6% | -4.6% | 10.6% | -6.75%
26 | Cc1nc2c(SCc3ccccc3)ncnc2o1 | 16.1% | -9.5% | 14.9% | 22.8% | 35.4% | 19.5%
27 | Cc1ccccc1NC=O | -26% | -19.2% | -44.5% | 5.9% | -36.5% | -13%
28 | CC(=O)Oc1c(C(C)(C)C)cc([N+](=O)[O-])c(C)c1[N+](=O)[O-] | 97% (active) | 97.3% (active) | 94.9% (active) | 74.2% (active) | 94% (active) | 95.2% (active)
29 | COc1cc2c(c(OC)c1OC)-c1cccc(=O)cc1C(NC(C)=O)CC2 (stereo unspecified) | -3.65% | -14.2% | -3.35% | 8.9% | -2.2% | 21.1%
30 | Nc1cc(Cl)nc(Cl)n1 | 1.5% | -25.6% | 2.45% | 10.1% | -19.4% | 3.8%
31 | CC(O)CN(Cc1ccccc1)CC(C)O (stereo unspecified) | 8.1% | 28.9% | -6.7% | -22.9% | -3.5% | -14.9%
32 | COC(=O)C1(O)CC(=O)CCC1c1ccc(OC)cc1 (stereo unspecified) | 9.75% | -1.35% | -14.8% | -10.3% | -38% | -17.1%
33 | CC1CCCC(C)C1CO (stereo unspecified) | 3.65% | -31.6% | 7.75% | 22.7% | -17.8% | 15.8%
34 | CC[C@H](/C=C/[C@@H](C)[C@H]1CC[C@H]2[C@@H]3CC[C@@H]4CC(=O)CC[C@]4(C)[C@H]3CC[C@]12C)C(C)C | 29.9% | -13.8% | 9.6% | 1.15% | 35.5% | 34%
35 | CN(C)C=Nc1c2c(nc3ccccc13)CCCC2 | -35.4% | -16.4% | -8.8% | 7.4% | 18.9% | 18.4%
36 | CCOC(=O)c1c(-c2ccc(Cl)cc2)c(C#N)c(=S)n(C2OC(COC(C)=O)C(OC(C)=O)C(OC(C)=O)C2OC(C)=O)c1C (stereo unspecified) | -0.4% | -8.75% | -1.75% | 24.1% | 17.5% | 5.7%
37 | CC(C)CCc1c(N)nc(N)[nH]c1=O | 6.8% | -13.6% | -8.6% | -42% | 1% | 3.75%
38 | NC(N)=NC(N)=Nc1ccc(N=C(N)N=C(N)N)cc1 | 3.55% | -12.7% | -6.2% | -0.75% | 10.2% | -1.3%
39 | c1ccc(CC2CCCC(Cc3ccccc3)N2)cc1 (stereo unspecified) | -1.25% | -16.4% | -5.55% | -49.3% | 16.1% | 5.1%
40 | CC(=O)C(C(C)=O)C(c1cccnc1)C(C(C)=O)C(C)=O | 2.7% | 0.65% | 10% | 0.1% | 25.3% | -10.5%
41 | COC(=O)c1ccc(/C=C2\CCc3ccccc3C2=O)cc1 | -9.9% | -9.15% | -16.2% | 12.5% | 14.2% | 11.2%
